Data reported in PubChem BioAssay.

Columns and labels:
[1] = test system: Human papillomavirus type 1a protein E7 (residues 44-93); experiment: small molecules binding HPV E7 44-93 – biochemical, small-molecule microarray, residues 44-93, 635 nm fluorescence, primary screen (AID 1108); settings: fluorescence 635 nm, higher = more signal;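 further: E7 fragment applied at 1 µg/mL in TBST for 1 h at 4 C; score combines spot fluorescence with its signal to noise ratio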
[2] = hepatitis C replication reporter changes, two-sided – Huh7 cells, luciferase reporter, HCV replication inhibitor project, primary screen (AID 1109); settings: Huh7 HCV replicon luciferase reporter, 48 h; higher = more signal;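 further: huh7 hepatoma cells harbouring a luciferase neomycin HCV replicon reporter; luciferase luminescence as measure of HCV replicon replication; test concentration not given here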
[3] = target: Left-right determination factor 2 (Homo sapiens) (UniProt O00292); experiment: small molecules binding LEFTY2 protein – biochemical, small-molecule microarray, 635 nm fluorescence scan, primary screen (AID 1110); settings: higher = more signal
[4] = target: Calmodulin-1 (Homo sapiens) (UniProt P0DP23); experiment: small molecules binding calmodulin-1 with EGTA – biochemical, small-molecule microarray, Cy5-labelled CALM1, profiling panel (AID 1111); settings: Cy5-CALM1 binding fluorescence, higher = more signal;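 further: labelled calmodulin applied in Tris saline Tween buffer holding calcium plus EGTA and DTT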
[5] = target: Calmodulin-1 (Homo sapiens) (UniProt P0DP23); experiment: small molecules binding Ca-loaded calmodulin-1 – biochemical, small-molecule microarray, Cy5-labelled CALM1, plus calcium, artefact control for SMM control-protein annotation, profiling panel (AID 1112); settings: Cy5-CALM1 binding fluorescence, higher = more signal;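 further: score merges spot fluorescence with signal to noise from triplicate slides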
[6] = probe aWnt5a binding to arrayed compounds – biochemical, biotinylated probe, 635/667 nm fluorescence, primary screen (AID 1113); settings: small-molecule microarray, higher = more signal;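 further: score merges 667 nm fluorescence intensity with signal-to-noise per printed feature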
[7] = probe aShh binding to arrayed compounds – biochemical, biotinylated probe, 635/667 nm fluorescence, primary screen (AID 1114); settings: small-molecule microarray, higher = more signal;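 further: probe is biotin-labelled aShh protein from a stem cell growth factor screen; measures binding of labelled protein to compounds printed on the slide; score merges feature fluorescence at 667 nm with signal-to-noise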
[8] = probe aNog binding to arrayed compounds – biochemical, biotinylated probe, 635/667 nm fluorescence, primary screen (AID 1115); settings: small-molecule microarray, higher = more signal;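 further: probe is biotinylated aNog protein used at 0.15 µg/mL for 1 h at 4 C; z-score combines 667 nm fluorescence of each spot with its signal to noise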
[9] = target: Torsin-1A-interacting protein 1 (Homo sapiens) (UniProt Q5JTV8); experiment: compound microarray binding of lysate hLAP1 – cell lysate, small-molecule microarray, COS7 lysate, 635/667 nm fluorescence, primary screen (AID 1116); settings: 635 nm fluorescence, higher = more signal
[10] = target: Alpha-bungarotoxin (Bungarus multicinctus) (UniProt P60615); experiment: compounds binding labelled alpha-BTX control protein – biochemical, small-molecule microarray, Alexa647 label, 635/667 nm fluorescence, artefact control for SMM control protein annotation, profiling panel (AID 1117); settings: alpha-BTX-A647 binding fluorescence, higher = more signal
Sequence of Alpha-bungarotoxin (Bungarus multicinctus) (P60615 whole entry, looked up): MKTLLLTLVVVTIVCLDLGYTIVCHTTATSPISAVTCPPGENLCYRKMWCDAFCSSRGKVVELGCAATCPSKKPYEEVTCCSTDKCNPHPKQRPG

Sequence of Left-right determination factor 2 (Homo sapiens) (O00292 whole entry, looked up): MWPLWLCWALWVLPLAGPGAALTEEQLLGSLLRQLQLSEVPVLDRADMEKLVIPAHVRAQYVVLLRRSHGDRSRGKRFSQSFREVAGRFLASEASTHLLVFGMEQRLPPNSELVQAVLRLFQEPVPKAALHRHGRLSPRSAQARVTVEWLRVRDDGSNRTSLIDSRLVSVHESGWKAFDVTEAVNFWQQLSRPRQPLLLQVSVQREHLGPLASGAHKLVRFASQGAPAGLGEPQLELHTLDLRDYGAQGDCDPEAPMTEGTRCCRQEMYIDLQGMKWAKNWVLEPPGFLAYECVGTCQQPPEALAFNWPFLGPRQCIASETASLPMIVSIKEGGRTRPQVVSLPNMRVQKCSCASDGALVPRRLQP
Sequence of Torsin-1A-interacting protein 1 (Homo sapiens) (Q5JTV8 whole entry, looked up): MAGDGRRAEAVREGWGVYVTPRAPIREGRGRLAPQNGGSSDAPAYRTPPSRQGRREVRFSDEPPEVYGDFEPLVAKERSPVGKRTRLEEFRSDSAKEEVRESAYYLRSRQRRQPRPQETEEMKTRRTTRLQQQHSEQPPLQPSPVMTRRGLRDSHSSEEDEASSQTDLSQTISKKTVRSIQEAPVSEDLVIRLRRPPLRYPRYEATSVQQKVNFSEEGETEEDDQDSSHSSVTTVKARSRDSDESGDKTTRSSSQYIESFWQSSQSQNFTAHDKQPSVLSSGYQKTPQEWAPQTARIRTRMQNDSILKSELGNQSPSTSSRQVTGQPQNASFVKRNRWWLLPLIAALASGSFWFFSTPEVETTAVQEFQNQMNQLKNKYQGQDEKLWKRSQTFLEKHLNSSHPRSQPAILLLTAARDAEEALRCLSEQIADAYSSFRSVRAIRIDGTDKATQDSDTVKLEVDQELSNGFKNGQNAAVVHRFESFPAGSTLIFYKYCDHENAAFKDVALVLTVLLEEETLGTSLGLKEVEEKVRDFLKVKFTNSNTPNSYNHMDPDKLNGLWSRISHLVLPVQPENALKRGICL

| SMILES | composite z-score [1] | z-score [2] | composite z-score [3] | composite z-score [4] | composite z-score [5] | composite z-score [6] | composite z-score [7] | composite z-score [8] | composite z-score [9] | composite z-score [10] |
| --- | --- | --- | --- | --- | --- | --- | --- | --- | --- | --- |
| C#CCCCON=C1C[C@@H](O)[C@@H](O)[C@@H]2[C@@H]3C(=O)N(Cc4ccccc4)C(=O)[C@@H]3CC[C@H]12 | 0.154 | -1.08 | 0.451 | -0.0441 | -0.273 | -0.154 | -0.138 | -0.0245 | 0.28 | 0.234 |
| CCOC(=O)[C@H](Cc1ccccc1)NC(=O)CCC1CC(OC(=O)NCc2ccc3c(c2)OCO3)CC2(CCCC(COC(=O)NCC(c3ccccc3)c3ccccc3)O2)O1 (stereo not given in full) | 1.39 | 0.529 | 0.45 | -0.198 | -0.0205 | -0.175 | 0.0723 | -0.233 | 0.313 | 0.363 |
| COC(=O)CC=C[C@@H](C)[C@H](OC)c1ccccc1Br | -0.0017 | 0.14 | 0.406 | -0.0557 | -0.346 | -0.116 | -0.279 | -0.482 | 0.188 | -0.152 |
| CC(=O)OC[C@H]1O[C@@H](ON=C(C)CCN2CCc3nc(-c4ccccc4)c(-c4ccccc4)cc3C2)[C@H](OC(C)=O)[C@@H](OC(C)=O)[C@@H]1OC(C)=O | 1.32 | -2.07 | 0.687 | 0.328 | -0.697 | 0.0215 | -0.0362 | -0.295 | 0.358 | 0.74 |
| CCN1C(=O)[C@H]2[C@H]3[C@H](O)[C@H](O)CC(=NOCc4ccccc4)[C@@H]3CC[C@H]2C1=O | 0.515 | -0.0462 | 0.609 | 0.36 | -0.467 | -0.0819 | -0.349 | -0.551 | 0.138 | 0.29 |
| CCN1C(=O)[C@H]2[C@H]3[C@H](O)[C@H](O)CC(=NOCc4ccccc4)[C@H]3CC[C@H]2C1=O | -0.0677 | 0.396 | 0.387 | -0.253 | -0.787 | -0.139 | -0.214 | 0.128 | 0.151 | 0.437 |
| COC(=O)[C@H](C)NC(=O)[C@@H](C)CO | 1.25 | -0.431 | 0.5 | 0.601 | -0.369 | -0.0445 | -0.0035 | 0.243 | 0.924 | 0.855 |
| O=C1CCCC2OC12C(O)CCc1ccccc1 (stereo not given) | -0.118 | -0.862 | 0.585 | -0.429 | -0.552 | 0.0516 | -0.206 | -0.175 | 0.0788 | 0.176 |
| CCOC(=O)CCN1C(=O)[C@H]2[C@H]3[C@H](O)[C@H](O)CC(=NNC(=O)OCc4ccc(OC)cc4)[C@@H]3CC[C@H]2C1=O | -0.75 | -0.552 | 0.554 | 0.715 | -0.0636 | -0.124 | -0.323 | -0.118 | 0.94 | 1.21 |
| COCCCNC(=O)[C@@]1(Sc2ccc(C)cc2)CC(=O)N(Cc2ccccc2)[C@@H]1c1ccc(CO)cc1I | 0.362 | -2.02 | -1.54 | -1.11 | 0.214 | -0.0928 | -0.0362 | -0.176 | 1.5 | 1.23 |
| O=C1[C@H]2[C@H]3[C@H](O)[C@H](O)CC(=NO[C@@H]4O[C@H](CO)[C@@H](O)[C@H](O)[C@H]4O)[C@@H]3CC[C@H]2C(=O)N1Cc1ccccc1 | 0.33 | 0.506 | 0.792 | -0.225 | -1.24 | -0.136 | 0.225 | -0.433 | 0.392 | -0.187 |
| O=C(CS)NCCCCCNC(=O)[C@H]1C[C@H]2C(=O)N3CCC[C@H]3C(=O)N2[C@H]1c1cccc(OCCO)c1 | 0.435 | 0.235 | 0.691 | -0.8 | -1 | 0.128 | -0.138 | -0.347 | 1.22 | 1.55 |
